PubChem BioAssay (NCI)
This is part of a sample that, as a whole, favours compounds with a hit. Of some 79,000 tested, about 15% had one in any assay. Cut-off read from the data, not from the text of the source: active = growth inhibition above about 70%; inactive = the rest.

Legend:
[1] = NCI Yeast Anticancer Drug Screen. Data for the rad50 strain (AID 155);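 note: 0% = growth of vehicle-only cultures of the same strain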; details: S. cerevisiae rad50 strain growth inhibition; at 50.0 µM; hits give high values
How it was run: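 Relative growth inhibition (compound vs vehicle) was measured in yeast with a defined repair-gene alteration.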

[2] = NCI Yeast Anticancer Drug Screen. Data for the mec2-1 strain (AID 157); details: S. cerevisiae mec2-1 strain, at 50.0 µM, hits give high values
How it was run: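 Using mec2-1 yeast: add compound, measure growth, express inhibition versus vehicle-treated cultures.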

[3] = NCI Yeast Anticancer Drug Screen. Data for the sgs1 mgt1 strain (AID 161);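 note: 0% = growth of cultures given vehicle only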; details: S. cerevisiae sgs1 mgt1 strain, at 50.0 µM, hits give high values
How it was run: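 Yeast cells carrying a defined DNA-repair defect were exposed to test compounds. Growth inhibition was measured relative to vehicle-treated controls.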

[4] = NCI Yeast Anticancer Drug Screen. Data for the cln2 rad14 strain (AID 165);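 note: 0% = growth equal to vehicle treated cultures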; details: S. cerevisiae cln2 rad14 strain, at 50.0 µM, hits give high values
How it was run: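 Yeast strain cln2 rad14, bearing defects in cell cycle control and DNA repair, serves as the test system; values reflect growth inhibition compared with vehicle.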

[5] = NCI Yeast Anticancer Drug Screen. Data for the bub3 strain (AID 167); details: S. cerevisiae bub3 mutant strain, at 50.0 µM, hits give high values
How it was run: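 Screening used yeast with an engineered genetic alteration affecting cell cycle control. Compound-exposed cultures were compared with vehicle cultures, and reduced growth was taken as inhibition.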

[6] = NCI Yeast Anticancer Drug Screen. Data for the mlh1 rad18 strain (AID 175); details: S. cerevisiae mlh1 rad18 strain growth inhibition; at 50.0 µM; hits give high values
How it was run: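 Steps: expose repair-defective yeast to compound; measure growth; express inhibition against vehicle-treated controls.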

Measured: growth inhibition

NC(=O)c1csc(C2O[C@@H](COP(=O)(O)OP(=O)(O)OC[C@H]3OC(n4cnc5c(N)ncnc54)[C@H](O)[C@@H]3O)[C@H](O)[C@@H]2O)n1 (stereo not given in full)
inactive: [1] 28.8% | [2] -0.75% | [3] -0.55% | [4] -37.5% | [5] 2.75% | [6] 10.9%

O=C(/C=C/c1ccc(OCc2ccccc2)c(OCc2ccccc2)c1)OCc1ccccc1
inactive: [1] -12% | [2] -9.65% | [3] -5.15% | [4] -33.9% | [5] -3.45% | [6] -34.8%

Cc1cc(=O)[nH]c(N/N=C/c2ccc(O)cc2)n1
inactive: [1] -28.9% | [2] -44.5% | [3] -14.7% | [4] 2.65% | [5] -30.4% | [6] -26.8%

C1=C(c2ccccc2)Cc2ccccc21
inactive: [1] 13.4% | [2] 24.4% | [3] 19.9% | [4] -14.8% | [5] 15.4% | [6] 23.9%

Cc1cc2c(cc1C)-c1nn(-c3ccccc3)c(-c3ccc(Cl)cc3)c1CCO2
inactive: [1] 27.2% | [2] 1.35% | [3] -1.75% | [4] 17.9% | [5] -6.2% | [6] 3.65%

CCCCCCC(C(=O)O)C(=O)O
inactive: [1] -20.8% | [2] -15.4% | [3] 23.6% | [4] 13.2% | [5] 1.15% | [6] -5.6%

O=C(Cc1ccccc1)N/N=C\Cc1ccccc1
inactive: [1] -4.85% | [2] 22.8% | [3] 20.8% | [4] -14.1% | [5] -2.35% | [6] 2.25%

O=C(C(=Cc1ccc(F)cc1)C(=O)c1ccccc1)c1ccccc1
inactive: [1] 1.75% | [2] 6.2% | [3] -12% | [4] 5.95% | [5] 3.35% | [6] 26.6%

CC1(C)OC(=O)C=C[C@@]2(C)C1CC(=O)C1(C)C2CCC2(C)C(c3ccoc3)OC(=O)[C@H]3O[C@]321 (stereo not given in full)
inactive: [1] 2.55% | [2] -24.3% | [3] 11.3% | [4] 9.95% | [5] -7% | [6] -6.25%

Cc1ccc(S(=O)(=O)N2CCCC2C(=O)O[C@H]2CC[C@H]3CC=C[C@H]32)cc1 (stereo not given in full)
inactive: [1] -15.6% | [2] -44.7% | [3] -8.2% | [4] -8.45% | [5] -5.25% | [6] -21.6%

Nc1cc2c(cc1Cl)-c1cc(Cl)ccc1C2=O
inactive: [1] 5.7% | [2] -9.65% | [3] -2.2% | [4] -24.4% | [5] -8.5% | [6] -8.5%

COc1ccc(CNc2ccccc2)cc1OC
inactive: [1] -6% | [2] 7.95% | [3] -3% | [4] -33.6% | [5] -9.15% | [6] -40%

Cc1cc2c(cc1Cl)SC(NNC(=O)c1ccccc1)=NS2(=O)=O
inactive: [1] -44.9% | [2] -31.7% | [3] -43.8% | [4] -42.2% | [5] -31.1% | [6] -38.2%

CCCCNc1cccc2ccccc12
inactive: [1] 50.2% | [2] 23.1% | [3] -10.2% | [4] -43.5% | [5] 2.55% | [6] 27.6%

CCCCCCCCCCCCCCCC(=O)Oc1ccc(/C(CC)=C(/CC)c2ccc(OC(=O)CCCCCCCCCCCCCCC)cc2)cc1
inactive: [1] 16.1% | [2] -8.1% | [3] 8.55% | [4] 1.85% | [5] 8.65% | [6] 4.25%

c1ccc2c(c1)c1ccccc1c1c3ccccc3c3ccccc3c21
inactive: [1] -10.9% | [2] -14.6% | [3] -1.05% | [4] -18.6% | [5] 0.65% | [6] -20.1%

CCC1C(=O)Nc2ccccc21 (stereo not given)
inactive: [1] 16.4% | [2] 16.9% | [3] 1.3% | [4] 7.85% | [5] 13.8% | [6] 8.5%

COc1cc(C=O)c([N+](=O)[O-])cc1OC
inactive: [1] 14.2% | [2] -20.7% | [3] 18.2% | [4] 20.9% | [5] -8.5% | [6] -8.85%

O=C(CN(C(=O)OC12CC3CC(CC(C3)C1)C2)C(=O)OC12CC3CC(CC(C3)C1)C2)Oc1ccc([N+](=O)[O-])cc1
inactive: [1] 7.75% | [2] 7.15% | [3] 7.35% | [4] 31.8% | [5] 13.6% | [6] -0.85%

Cc1c2ccccc2nc(CSCC(O)CO)[n+]1[O-] (stereo not given)
inactive: [1] -8.4% | [2] 10.7% | [3] 12.3% | [4] -55.6% | [5] 14.4% | [6] 6.85%

N#C/C(=C\C1CCCC([N+](=O)[O-])C1)C1CCC([N+](=O)[O-])CC1 (stereo not given)
inactive: [1] -0.55% | [2] 5.3% | [3] -7.15% | [4] -6.5% | [5] -5.05% | [6] 2.85%

CCOCCOCCOCOCCOCCOCC
inactive: [1] 17.2% | [2] -25.2% | [3] 8.4% | [4] 7.25% | [5] 25.9% | [6] -4%

O=C1C(c2ccccc2)=C(c2ccccc2)C(c2ccc(Sc3ccc(C4=C(c5ccccc5)C(=O)C(c5ccccc5)=C4c4ccccc4)cc3)cc2)=C1c1ccccc1
inactive: [1] 12.9% | [2] 22.6% | [3] 30.6% | [4] 15.7% | [5] -1.2% | [6] 24.2%

S=C(SCc1nc(-c2ccc(Cl)cc2)no1)N1CCSCC1
inactive: [1] -1.9% | [2] -24.9% | [3] 17.9% | [4] -2.6% | [5] -3.25% | [6] -9.4%

CCCCCCC1(C=O)C(=O)NC(=O)N1C (stereo not given)
inactive: [1] 10.3% | [2] 9.65% | [3] 6.45% | [4] 13.3% | [5] 4.1% | [6] -0.35%

O=C(O)C(CCl)(CCl)CCl
inactive: [1] 19.4% | [2] 1.3% | [3] 1.05% | [4] 17.6% | [5] 13.8% | [6] 15.2%

CC(C)C(NCc1c(O)ccc2c(-c3ccccc3)cc(=O)oc12)C(=O)O (stereo not given)
inactive: [1] -33.5% | [2] -21.6% | [3] -19% | [4] -12.2% | [5] -35.5% | [6] -10.2%

CN(C)c1cccc2c1C(=O)C=CC21c2ccc(N(C)C)c3c(N(C)C)ccc(c23)C(c2ccccc2)C1c1ccccc1 (stereo not given)
inactive: [1] -6.15% | [2] -11.4% | [3] -4.55% | [4] -27.3% | [5] -31.6% | [6] -8.75%

Cc1cc2nc3c(=O)[nH]c(=O)nc-3n(CCN(CCO)CCO)c2cc1Cl
inactive: [1] 58.9% | [2] 7.95% | [3] 48.3% | [4] 14.8% | [5] 1.55% | [6] 17.8%

Cc1ccc(CC(=O)C(=O)O)c([N+](=O)[O-])c1
inactive: [1] -9.7% | [2] 38.1% | [3] 4.5% | [4] -23.6% | [5] -17.9% | [6] 8.2%

Oc1ccc(N=Cc2ccc(C=Nc3ccc(O)cc3)cc2)cc1
inactive: [1] -22.9% | [2] -12.6% | [3] -19% | [4] -7.7% | [5] -13.4% | [6] -16.4%

C/C(=N/Nc1ccc([N+](=O)[O-])cc1[N+](=O)[O-])C(CC(C(=O)NCc1ccccc1)/C(C)=N\Nc1ccc([N+](=O)[O-])cc1[N+](=O)[O-])C(=O)NCc1ccccc1 (stereo not given)
inactive: [1] 5.25% | [2] -16.5% | [3] -0.1% | [4] -5.05% | [5] 21.1% | [6] 11.8%

CCC(C)C1NC(=S)N(c2ccccc2)C1=O (stereo not given)
inactive: [1] -8.65% | [2] 7.05% | [3] -18.1% | [4] -0.55% | [5] -9% | [6] -30.4%

COc1ccc(Nc2nc3c(N)cc(C(F)(F)F)cc3nc2-c2ccccc2)cc1OC
inactive: [1] 0.5% | [2] 0.95% | [3] -22.6% | [4] -6.8% | [5] -18.6% | [6] -7.1%

NC(=O)N/N=C/c1ccc(O)cc1
inactive: [1] 5.15% | [2] -1.15% | [3] 1% | [4] -11.1% | [5] -3.85% | [6] -1.5%

CCOC(=O)C1(Br)C(c2ccccc2)NC(=O)N(C2OC(COC(=O)c3ccccc3)C(OC(=O)c3ccccc3)C2OC(=O)c2ccccc2)C1(C)Br (stereo not given)
inactive: [1] -25.4% | [2] -28.4% | [3] -27.9% | [4] 6.4% | [5] 7% | [6] -22.8%

CC1=CCC(CC(=O)O)C1(C)C (stereo not given)
inactive: [1] 10.2% | [2] 2.05% | [3] -2.85% | [4] 4.3% | [5] 6.55% | [6] -5%

O=C(CCC/C(CC(=O)c1ccc(Cl)cc1)=N\NC(=O)c1cc2ccccc2cc1O)Nc1cccc([N+](=O)[O-])c1
inactive: [1] 52% | [2] 47.2% | [3] 52.9% | [4] 25.6% | [5] 6% | [6] 56.8%

CCOC(=O)CN=C1NNS(=O)(=O)c2ccccc21
inactive: [1] 3.55% | [2] -17.4% | [3] -10.2% | [4] 28.4% | [5] -23.1% | [6] 6.35%

CC#CCCC1CCCCNC1=O (stereo not given)
inactive: [1] 0.8% | [2] -16.9% | [3] 27.1% | [4] 12.1% | [5] 26.5% | [6] 3.7%
